Rce1 inhib: inhibitors of yeast Ras-converting enzyme. calls only. Q03530. AID 2563. yeast membranes, quenched prenylated peptide cleavage fluorescence. 290,000 tested, 0.27% active;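 active means fall in fluorescence gain of 50% or more versus controls, with final raw signal at or below 3038400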;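 further: plate controls were neutral control wells for no effect and wells lacking membranes for full effect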
NPR1 activator: GC-A (human) enzyme activation. P16066. HEK293 GC-A cells, cGMP TR-FRET, EC30 ANP; 0% at EC30 ANP, 100% saturating ANP. activation, % at 10 µM. 370,000 tested, 0.14% active. AID 1671463; in the data active means activation above about 40%
Efflux pump mplx: blocks antifungal efflux pumps in multiplex yeast assay. AID 485275. 330,000 tested, 0.44% active. inhibition, % at 10 µM. S. cerevisiae Candida pump triplex, Nile Red efflux;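 active means plate passing quality check with inhibition over a set limit, or well fluorescence over plate mean plus 4 SD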;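 further: Nile Red retained in pooled yeast measured as flow cytometry median fluorescence; 0% = buffer negative control and 100% = Enniatin B positive control; higher means more Nile Red kept so more efflux inhibition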
V-ATPase pHluor: yeast V-ATPase proton transport regulation by pHLuorin | S. cerevisiae, pHLuorin cytosolic pH fluorescence | response, % at 10 µM | 350,000 tested, 0.37% active | AID 504577; in the data active means response mostly above about 7.3%, no sharp cut-off; inactive means mostly below about 5.4%; further: actives read high
GC-B act: GC-B (human) receptor activation. P20594. HEK293-GC-B cells, CNP EC30, cGMP TR-FRET; 0% at EC30 CNP, 100% saturating CNP. activation, % at 10 µM. 370,000 tested, 0.11% active;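 active means activation at 10 µM reaching about 35% in either raw or pattern-adjusted values, limit read from the data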
NSD2 HMT inh: inhibitors of human histone methyltransferase NSD2. O96028. NSD2 peptide methylation, AlphaScreen, 120 min. inhibition, % at 12.5 µM. 310,000 tested, 0.54% active. AID 743445; in the data active means inhibition above about 50%
Target sequence (O96028 whole entry, looked up): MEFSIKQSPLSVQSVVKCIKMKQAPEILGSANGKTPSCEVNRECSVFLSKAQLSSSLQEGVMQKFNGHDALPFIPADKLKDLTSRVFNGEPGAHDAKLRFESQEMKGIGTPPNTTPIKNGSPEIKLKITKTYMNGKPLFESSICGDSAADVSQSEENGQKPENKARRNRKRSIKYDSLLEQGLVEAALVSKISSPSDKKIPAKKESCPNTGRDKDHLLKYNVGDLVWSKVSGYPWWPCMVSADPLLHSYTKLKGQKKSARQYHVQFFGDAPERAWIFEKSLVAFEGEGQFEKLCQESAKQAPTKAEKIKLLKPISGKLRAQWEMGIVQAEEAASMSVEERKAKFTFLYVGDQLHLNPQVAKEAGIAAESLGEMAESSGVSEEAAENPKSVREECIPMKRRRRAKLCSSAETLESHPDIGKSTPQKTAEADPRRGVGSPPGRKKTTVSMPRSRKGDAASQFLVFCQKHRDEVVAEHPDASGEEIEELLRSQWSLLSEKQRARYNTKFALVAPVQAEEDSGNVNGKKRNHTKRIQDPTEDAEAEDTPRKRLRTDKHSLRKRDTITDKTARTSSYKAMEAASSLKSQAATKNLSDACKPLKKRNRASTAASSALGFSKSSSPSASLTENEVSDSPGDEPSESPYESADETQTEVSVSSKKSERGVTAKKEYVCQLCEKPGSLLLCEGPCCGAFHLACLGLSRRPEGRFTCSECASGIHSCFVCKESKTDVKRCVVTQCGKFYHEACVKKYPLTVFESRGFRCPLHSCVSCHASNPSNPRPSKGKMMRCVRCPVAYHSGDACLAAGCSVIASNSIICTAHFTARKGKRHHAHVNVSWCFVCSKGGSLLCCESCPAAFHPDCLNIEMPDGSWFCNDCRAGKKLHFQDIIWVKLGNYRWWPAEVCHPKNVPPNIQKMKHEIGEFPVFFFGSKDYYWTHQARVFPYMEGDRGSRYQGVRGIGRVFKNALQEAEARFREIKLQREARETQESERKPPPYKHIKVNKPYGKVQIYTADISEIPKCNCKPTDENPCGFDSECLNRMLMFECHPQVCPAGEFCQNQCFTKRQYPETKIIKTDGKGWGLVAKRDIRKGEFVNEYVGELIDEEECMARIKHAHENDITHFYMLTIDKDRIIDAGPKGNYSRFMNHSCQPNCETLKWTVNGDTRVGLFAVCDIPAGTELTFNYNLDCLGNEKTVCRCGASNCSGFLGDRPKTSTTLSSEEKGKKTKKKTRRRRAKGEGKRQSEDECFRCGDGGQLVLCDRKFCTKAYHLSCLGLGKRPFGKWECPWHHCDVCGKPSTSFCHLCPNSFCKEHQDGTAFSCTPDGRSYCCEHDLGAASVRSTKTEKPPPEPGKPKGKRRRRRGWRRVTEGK
AlphaScreen art: interferes with AlphaScreen signal, flagging NSD2 false positives. shares compounds with NSD2 HMT inh. AlphaScreen artifact counterscreen, preloaded methylated H4 peptide. AC35, µM (highest dose often 10 µM), for inactives: at the highest dose activity change, negative = signal loss. 1,500 tested, 9.4% active. AID 1053174; call rule not given here
* hit, by the source's call; i = inactive; · = no result shown. A selection: hits, their analogues and other compounds. The true share with any hit is near 1.6%.

SMILES | Rce1 inhib | NPR1 activator | Efflux pump mplx | V-ATPase pHluor | GC-B act | NSD2 HMT inh | AlphaScreen art
O=C(OCc1cn(Cc2cc(F)cc(F)c2)nn1)N1CCOCC1 | · | 0.5 | · | · | 7.3 | · | ·
O=C(NC1CCCCC1)c1ccc2c(c1)OCO2 | i | -3.6 | 0.0 | -4.0 | 5.5 | 0.8 | ·
COc1ccc(-c2cn[nH]c2-c2ccc(OC)cc2O)cc1 | i | 12.4 | 0.0 | -2.4 | 0.4 | 3.4 | ·
O=C(CN1CCOCC1)NCCNC(=O)CN1CCOCC1 | i | -1.8 | 0.0 | -3.5 | 3.9 | 60.0* | -4.0%
Nc1c(C(=O)NCc2ccc(F)cc2)c2nc3ccccc3nc2n1CCCN1CCOCC1 | i | -2.3 | 0.5 | 0.8 | -5.3 | 81.7* | 20.9%
CCCC(C)NC(=O)Cc1ccccc1 (stereo not given) | i | 2.1 | -0.1 | 1.9 | -2.0 | -1.3 | ·
CCN(CC)CCCNc1cc(C(F)(F)F)c(C#N)c2nc3ccccc3n12 | i | 6.9 | 0.1 | -3.2 | -1.9 | 55.6* | -2.6%
CC(=O)Nc1ccc(S(=O)(=O)/N=C2/NC(=O)/C(=C\c3ccco3)S2)cc1 | i | 2.5 | -0.1 | 1.3 | -0.1 | 54.7* | -7.3%
COC1=CC(=O)c2nc(Cl)ccc2C1=O | · | 3.1 | · | · | 4.9 | 127.5* | -2.1%
O=C(CSc1n[nH]c(-c2ccncc2)n1)Nc1ccc(Cl)c(Cl)c1 | i | -3.3 | 0.1 | -6.2 | 2.9 | 62.6* | -0.4%
O=[N+]([O-])c1c(NCCO)cc(N2CCCCC2)c2nonc12 | · | -0.3 | 0.7 | -1.5 | 4.5 | 3.2 | ·
C=CCn1c(NC(=O)c2ccc(Br)o2)c(S(=O)(=O)c2ccccc2)c2nc3ccccc3nc21 | i | 1.6 | 0.0 | 2.5 | -0.8 | 83.3* | -0.2%
Cc1cccc(C)c1NC(=O)c1c[nH]c2ccccc12 | i | 3.0 | -0.2 | 0.0 | -0.8 | 143.0* | 2.9%
CC1=CCC2C(=O)N(c3cccc(C(=O)N(C)C4CCCCC4)c3)C(=O)C2C1 (stereo not given) | i | 2.0 | 0.0 | -1.4 | 0.6 | 88.6* | 1.1%
O=C1CCC[C@H]2C[C@H](NCc3cccc(I)c3)CC[C@]23CCCN13 | · | -1.5 | · | · | -4.6 | · | ·
COc1ccc(C2=NNC(c3cccs3)=Nc3ccc(OC)cc32)cc1 | i | -5.5 | 0.0 | -2.2 | -0.3 | 51.0* | -14.4%
CCNC(=S)N(CCc1ccccc1C)Cc1cc2cc(OC)c(OC)cc2[nH]c1=O | i | 2.0 | 0.4 | 1.3 | 2.0 | 1.1 | ·
COc1ccc(C(=O)O[C@@H]2CCC[C@@]3(C(=O)N(Cc4ccccc4)c4ccccc43)[C@H]2NC(=O)CCc2ccccc2)cc1OC | · | 1.4 | · | · | 0.0 | · | ·
COc1cc(N(C)C)ccc1C=c1c2ccccc2n2c1cc(-c1ccccc1)[n+]2C | · | -29.9 | · | -4.2 | -6.7 | 85.2* | 1.48µM*
Brc1ccc(Cn2nnc(-c3ccc(N4CCOCC4)cc3)n2)cc1 | · | 0.4 | · | · | 1.2 | -5.5 | ·
CCC[C@H]1[C@@H](O)CC[C@@]23CCCN2C(=O)CCC[C@@H]13 | · | -0.8 | · | · | -2.3 | · | ·
Cc1cc(NC(=O)/C=C/c2ccc(F)cc2)n(-c2nc3ccccc3[nH]2)n1 | i | 15.1 | 0.2 | 8.2 | -5.7 | -2.4 | ·
COc1cc(/C=C/c2cccc[n+]2C)ccc1OCC(=O)Nc1ccccc1C | i | -2.7 | 0.1 | -1.7 | -0.8 | 130.8* | -2.9%
CC(=O)Nc1ccc(N/C=C(\C=O)c2nc3ccccc3o2)cc1 | i | -0.5 | -0.1 | -33.3 | -0.1 | 1.6 | ·
O=S(=O)(Nc1nc(-c2ccco2)c(-c2ccco2)s1)c1ccc(F)cc1F | · | 0.0 | · | 0.5 | -5.1 | 100.1* | 0.9%
SMILES | Rce1 inhib | NPR1 activator | Efflux pump mplx | V-ATPase pHluor | GC-B act | NSD2 HMT inh | AlphaScreen art
Cc1[nH][nH]c(=O)c1C(c1ccc(-c2ccc(C(=O)O)cc2)o1)c1c(C)[nH][nH]c1=O | · | -0.7 | · | 1.7 | 3.9 | 89.4* | 1.0%
Cc1cccc2c(=O)c(C(=O)NCc3ccc(F)cc3)c[nH]c12 | i | 3.4 | -0.1 | -1.4 | -1.6 | 56.6* | -5.8%
O=C(c1cccs1)N1CCC(c2ccccc2)C1 (stereo not given) | i | 0.4 | -0.2 | 0.9 | -1.7 | -0.7 | ·
CCN(CC)CCNC(=O)c1ccc(CS(=O)(=O)c2ccccc2C)o1 | i | 1.3 | 0.2 | -1.4 | -3.1 | 51.2* | -1.8%
CCN(CC)CCSc1nc2ccccc2c(=S)n1-c1ccccc1 | i | -9.0 | 0.1 | · | -10.4 | 108.5* | -15.2%
Cc1nnc(SCc2nc3ccccc3s2)n1N | i | 0.6 | 0.1 | 1.4 | 4.4 | -0.4 | ·
CC(C(=O)O)N1C(=O)/C(=C/C=C/c2ccco2)SC1=S (stereo not given) | i | -4.2 | 0.1 | -4.4 | 3.1 | 176.3* | 4.35µM*
C=CCC1C=C(Cc2ccccc2)CC(CC=C)N1 (stereo not given) | i | -7.1 | 0.0 | 0.3 | 0.1 | 54.1* | -4.4%
COc1ccc(-c2cc(C(F)(F)F)n3ncc(C(=O)NCC4CCCO4)c3n2)cc1 (stereo not given) | · | 15.1 | · | -49.6 | 15.1 | -1.3 | ·
CCN(CC)CCNc1nc(SC)nc2sc3c(c12)CCN(C)C3 | i | 6.6 | -0.2 | -3.7 | 2.9 | 62.1* | -7.2%
O=C(NC1CCCCN(Cc2ccc(OC(F)(F)F)cc2)C1=O)c1ccc2ccccc2c1 (stereo not given) | · | -1.5 | · | · | -4.3 | · | ·
CSCCC(NC(=O)c1ccccc1Cl)C(=O)NCC(c1ccc(F)cc1)N1CCOCC1 (stereo not given) | · | -2.5 | · | -2.3 | 0.2 | 140.7* | -2.9%
CCOC(=O)C1(C)CCCN1C(=O)c1cccc(F)c1 (stereo not given) | · | 3.9 | · | · | 1.9 | 58.5* | 1.1%
CCOc1ccc2nc(NC(=O)c3cccc(N4C(=O)CCC4=O)c3)sc2c1 | · | 23.9 | · | · | -5.0 | -2.6 | ·
CCOc1ccccc1NC(=O)CSc1nc2nc(-c3cccs3)cc(C(F)(F)F)c2c(=O)[nH]1 | i | 2.7 | 0.0 | -3.5 | -0.1 | 84.3* | -1.2%
CCc1nnc(NC(=O)c2ccc3ccccc3n2)s1 | i | 0.0 | -0.1 | -0.7 | -5.3 | 78.3* | -0.7%
COC(=O)c1ccc(NC(=O)C2C3CCC(C3)C2C(=O)O)cc1 (stereo not given) | i | -0.8 | 0.0 | 8.0 | 2.6 | -1.7 | ·
Cc1ccc(C(=O)NCC(=O)OCc2nc3sc(C)c(C)c3c(=O)[nH]2)cc1 | · | -3.7 | · | · | -3.0 | 2.1 | ·
O=C(COc1ccc(F)cc1Cl)Nc1nnc(-c2ccc(F)c(F)c2)o1 | · | 1.8 | · | · | -0.6 | -5.3 | ·
COc1ccccc1C1CC(c2ccccc2)=NN1S(=O)(=O)c1ccccc1 (stereo not given) | i | 0.2 | -0.1 | 0.6 | -0.3 | 1.3 | ·
CC(C)(C)CN1CCNC(=O)C1CC(=O)N1CCC(C(=O)N2CCOCC2)CC1 (stereo not given) | i | -1.8 | 0.1 | 0.2 | -2.1 | 78.6* | -4.3%
CCc1ccc(-c2cc(C)no2)cc1S(=O)(=O)N1CCN(c2ccc(F)cc2)CC1 | i | -11.7 | 0.4 | 3.0 | -5.7 | 50.3* | -5.0%
COc1ccc2cc(S(=O)(=O)N3CCCC3)ccc2c1 | i | 1.7 | -0.1 | 1.2 | 1.8 | -1.0 | ·
O=S1(=O)CC2c3ccc(F)cc3CN2CN1CCc1ccccc1 (stereo not given) | · | -2.6 | · | · | -5.5 | · | ·
COC(=O)c1cc2c(c3c4cc(C)ccc4n(C(=O)c4ccccc4)c13)C(=O)N(Cc1ccccc1)C2 | · | -0.7 | · | · | 11.0 | · | ·
